Source: PubChem
An excerpt weighted towards active compounds, which were near 1.5% of everything screened.
RECQ1 helicase: blocks DNA unwinding by human RECQ1; P46063; RECQ1 DNA unwinding, red fluorescence kinetic read; Potency, µM (doses to about 57.3 µM), for the others: at the highest dose activity, negative = inhibition, most hits filed as inhibitors; actives 0.54% (n = 240,000);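 also: potency is read from the fitted curve at half-maximal effect; plate controls were vehicle for no effect and no enzyme for full effect; nearly all actives have a fitted effect of over 30% in size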
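RECQ1T1 50 nM; forked duplex (20 bp + 30-nt ss tails) 200 nM, ATP 2 mM final; pH 8.0, 2 mM MgCl2, 2.5 ug/ml poly(dI-dC); 15 min compound preincubation; discontinuous kinetic read over 2 h at RT.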
PI5P4K alpha inh: inhibitors of human PI5P4K alpha. P48426. PI5P4Kalpha enzyme, ADP-Glo luminescence, 60 min; hits give low values. max response, %. actives 1.2% (n = 330,000). AID 652105; active = max response of -50% or lower; inconclusive = between -30% and -50%; inactive = -30% or higher; also: value at the top dose of about 77 µM; % is scaled to controls: 0 for no effect and ±100 for the full control effect
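Single end-point luminescence (ADP-Glo) quantified ADP from PI5P4Kalpha turnover; ATP 5 microM final, 1 h at RT, 0.1% CHAPS and 0.28 mM EGTA in HEPES pH 7.4.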
APE1 inh: inhibitors of human APE1 endonuclease; P27695; recombinant APE1, TAMRA/BHQ-2 abasic DNA cleavage fluorescence; Potency, µM (titrated, usually from 65.8 µM), without a hit: at the highest dose activity change, negative = inhibition, hits mostly inhibitors; actives 0.35% (n = 350,000); AID 2517;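 also: potency is read from the fitted curve at half-maximal effect; plate controls were vehicle for no effect and reference inhibitor for full effect; nearly all actives have a fitted effect of over 55% in size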
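Endonuclease cleavage of a quenched abasic-site DNA duplex (50 nM) by APE1 (0.75 nM) was tracked by TAMRA dequenching. Compounds were preincubated with enzyme 15 min at room temperature; data normalized to buffer-only and DMSO wells plus NSC13755 control.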
BLM inh: Bloom syndrome helicase (human) inhibition. recombinant BLM DNA unwinding, fluorescence dequenching. Potency, µM (titrated, usually from 56.1 µM), for the others: at the top dose activity change, negative = inhibition, hits mostly inhibitors. actives 0.2% (n = 350,000). AID 2528;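 also: potency is read from the fitted curve at half-maximal effect; plate controls were vehicle for no effect and no enzyme for full effect; nearly all actives have a fitted effect of over 35% in size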
FEN1 inh-1: human FEN1 inhibition | Recombinant FEN1 flap cleavage, fluorescence, 15 min | Potency, µM (highest dose often 114 µM), for inactives: at the highest dose activity change, negative = inhibition, actives largely listed as inhibitors | actives 0.35% (n = 390,000) | AID 588795; also: potency is read from the fitted curve at half-maximal effect; % is scaled to controls: 0 for no effect and ±100 for the full control effect; nearly all actives have a fitted effect of over 65% in size
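Quantitative HTS format: each compound was titrated, incubated with 10 nM nuclease for 15 min at room temperature, then challenged with flap substrate at 50 nM final. Signal change over 15 min gave concentration–effect curves.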
WRN helicase inh: blocks human WRN helicase; Q14191; WRN helicase unwinding, fluorescent forked duplex, kinetic; Potency, µM (top dose mostly 114 µM), inactives show at the highest dose activity change, negative = inhibition, most hits filed as inhibitors; actives 0.46% (n = 360,000); also: potency is read from the fitted curve at half-maximal effect; % is scaled to controls: 0 for no effect and ±100 for the full control effect; nearly all actives have a fitted effect of over 55% in size
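WRN at 20 nM final preincubated with compound 15 min at room temperature; reaction started with 100 nM fluorophore/quencher forked duplex oligonucleotide and 2 mM ATP final. Unwinding followed kinetically by red fluorescence (ex 525, em 598 nm).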
FEN1 inh-2: FEN1 inhibition, cherry-pick retest; shares compounds with FEN1 inh-1; FEN1 flap cleavage, TAMRA/BHQ2 fluorogenic DNA substrate; Potency, µM, hits mostly inhibitors; actives 79% (n = 880); AID 720498; also: potency is read from the fitted curve at half-maximal effect; nearly all actives have a fitted effect of over 60% in size
* marks the source's active call; other numbers are inactive results; ! = not active in a repeat; [ ] = another dose, or the depositor's remark. Unless noted, calls follow the shape of the dose curve; as a rule, active = well fitted curve in the direction sought with a large enough effect; inconclusive = small, poorly fitted or top-dose-only effect, or another doubt; inactive = no such curve, though single readings can be large; an effect the other way counts as inactive or inconclusive.

Results for NCCNc1ncnc2ccc(-c3ccc4c(c3)OCO4)cc12 ?
FEN1 inh-2: 26.9*

What do the screens show for `CCCCn1c(SC(C)C(=O)c2ccc(OC)cc2)nc2cc(S(N)(=O)=O)ccc21` (configuration not stated)?
RECQ1 helicase: -6.5%; APE1 inh: 3.7%; BLM inh: -10.7%; FEN1 inh-1: inconclusive; WRN helicase inh: -26.3%

Results for CN(C)CCCNc1ncnc2ccc(-c3ccc4c(c3)OCO4)cc12 ?
FEN1 inh-2: 30.1*

What do the screens show for `O=c1cc(-c2ccccc2O)oc2cc(O)ccc12`?
RECQ1 helicase: -11.6%; APE1 inh: 14.4%; BLM inh: -12.2%

Results for Cc1cc(C(=O)CSc2nnc(-c3cccs3)n2Cc2ccccc2)c(C)n1C ?
RECQ1 helicase: -6.6%; PI5P4K alpha inh: 0.0; APE1 inh: -1.9%; BLM inh: -5.6%; FEN1 inh-1: 0.0%; WRN helicase inh: 1.6%

How did Cn1nc(-c2cccnc2)nc2c(=O)n(C)c(=O)nc1-2 do in these assays?
FEN1 inh-1: -10.0%

How did CCC1CCCCN1CCCNC(=O)c1cc2c(Cl)nc3ccc(C)cc3c2s1 (configuration not stated) do in these assays?
BLM inh: 196.9%; FEN1 inh-1: 89.1µM*; FEN1 inh-2: inconclusive

What do the screens show for `Cc1ccc(C(=O)n2nc(C)c(S(=O)(=O)N3CCCCCC3)c2C)cc1`?
BLM inh: -3.7%; FEN1 inh-1: -6.2%

What do the screens show for `Cc1ccc2nc(Cl)c3cc(C(=O)NCCCN4CCCC4)sc3c2c1`?
RECQ1 helicase: 14.1%; PI5P4K alpha inh: 1.9; APE1 inh: -7.8%; BLM inh: 65.4%; FEN1 inh-1: 22.4µM*; WRN helicase inh: 37.1%; FEN1 inh-2: 47.8*

What do the screens show for `Cc1ccccc1Cn1c(SCc2ccc(C(=O)NC(C)c3ccccc3)cc2)nc2ccncc21` (configuration not stated)?
BLM inh: -4.8%; FEN1 inh-1: -4.5%

What do the screens show for `NCCCCNc1ncnc2ccc(-c3ccc4c(c3)OCO4)cc12`?
FEN1 inh-2: 30.1*

How did C=CCn1c(=O)n([C@@H]2O[C@H](CO)[C@@H](O)[C@H]2O)c2nc(N)[nH]c(=O)c21 do in these assays?
APE1 inh: -1.5%

How did Cc1nc2ccccc2c(=O)n1/N=C/c1ccc(O)c(O)c1O do in these assays?
PI5P4K alpha inh: -86.1*; APE1 inh: -18.0%; BLM inh: -18.2%; FEN1 inh-1: inconclusive; WRN helicase inh: 2.99µM*; FEN1 inh-2: 10.7*

How did O=C1C=CC(=O)N1c1ccccc1N1C(=O)C=CC1=O do in these assays?
PI5P4K alpha inh: -88.9*; FEN1 inh-1: inconclusive; WRN helicase inh: inconclusive; FEN1 inh-2: inconclusive

What do the screens show for `COc1ccc2c(c1)N(C)/C(=C/c1cccc[n+]1C)S2`?
PI5P4K alpha inh: -1.6; APE1 inh: -19.4%; BLM inh: 88.2%; FEN1 inh-1: 20µM*; WRN helicase inh: -0.9%[11.6 µM]; FEN1 inh-2: inconclusive

What do the screens show for `COc1ccc(C(=O)CSc2nc3cc(C(=O)NC4CCCC4)ccc3c(=O)n2CC2CCCO2)cc1` (configuration not stated)?
BLM inh: -2.7%; FEN1 inh-1: 18.5%

Results for Cc1cc2oc3cc(NCCC4CCCN4C)ccc3c(=O)c2cc1C (configuration not stated) ?
PI5P4K alpha inh: -11.6; FEN1 inh-1: 35.5µM*; WRN helicase inh: -28.7%; FEN1 inh-2: 33.8*

What do the screens show for `Cc1ccc2c(c1)N(C)/C(=C/c1cccc[n+]1C)S2`?
PI5P4K alpha inh: 1.9; APE1 inh: -32.1%; BLM inh: 44.7%; FEN1 inh-1: inconclusive; WRN helicase inh: 0.7%[11.6 µM]; FEN1 inh-2: 37.9*

Results for O=C(c1ccco1)N1CCN(C(=O)c2cc(-c3ccccc3)nc3ccccc23)CC1 ?
RECQ1 helicase: -0.3%; PI5P4K alpha inh: -2.3; APE1 inh: -2.9%; BLM inh: -1.4%; FEN1 inh-1: -1.4%; WRN helicase inh: -2.4%

What do the screens show for `CN1CCCC1CCNc1ccc2sc3ccccc3c(=O)c2c1` (configuration not stated)?
PI5P4K alpha inh: 0.7; FEN1 inh-1: 39.8µM*; WRN helicase inh: -30.4%; FEN1 inh-2: 37.9*

What do the screens show for `Nc1cc(S(=O)(=O)O)cc([N+](=O)[O-])c1O`?
RECQ1 helicase: 2.9%; PI5P4K alpha inh: -13.4; APE1 inh: -9.4%; BLM inh: -1.4%; FEN1 inh-1: inconclusive; WRN helicase inh: inconclusive; FEN1 inh-2: inconclusive

How did Cc1c(C(=O)O)c(O)cc2c1C(=O)c1c(O)c([C@@H]3O[C@H](CO)[C@@H](O)[C@H](O)[C@H]3O)c(O)c(O)c1C2=O do in these assays?
PI5P4K alpha inh: inconclusive; APE1 inh: 14.1µM*!; FEN1 inh-1: inconclusive; WRN helicase inh: 31.6µM*; FEN1 inh-2: 84.9*

What do the screens show for `C#CCOc1ccc(C(=O)N(C)c2ccccc2I)cc1`?
RECQ1 helicase: inactive; APE1 inh: -1.5%; BLM inh: -4.6%; FEN1 inh-1: 8.4%

What do the screens show for `COc1ccc2oc(C(=O)Nc3ccccc3N3CCOCC3)c(C)c2c1`?
PI5P4K alpha inh: -7.5; APE1 inh: -11.3%; FEN1 inh-1: -8.4%; WRN helicase inh: -1.8%

Results for COC(=O)N[C@@H](CCc1ccccc1)[C@]1(C(C)=O)CCCC1=O ?
RECQ1 helicase: inactive; APE1 inh: -4.3%; BLM inh: 5.0%

What do the screens show for `Cc1ccc(OCC(=O)Nc2nc(-c3ccc(Br)cc3)ns2)cc1`?
BLM inh: 0.5%; FEN1 inh-1: -1.2%

What do the screens show for `O=C(NCCc1ccccc1)C1CCN(Cc2cc3ccccc3n2Cc2ccccc2)CC1`?
BLM inh: -6.9%; FEN1 inh-1: -11.2%

Results for O=S(=O)(O)c1cc(O)c(N=Nc2ccc(O)cc2O)c2ccccc12 ?
PI5P4K alpha inh: -77.8*; FEN1 inh-1: 35.5µM*; WRN helicase inh: 39.8µM*; FEN1 inh-2: 84.9*

Results for CCc1cccc(C)c1NC(=O)COCc1cc(-c2ccc3c(c2)OCO3)on1 ?
BLM inh: -0.6%; FEN1 inh-1: -2.9%

What do the screens show for `Cc1ccc2c(CC(=O)Nc3c(C(=O)Nc4cccc(Cl)c4)oc4ccccc34)coc2c1C`?
BLM inh: -0.3%; FEN1 inh-1: -14.2%

Results for O=C(COc1ccccc1)Nc1ccc2nc(SCCOc3ccccc3)sc2c1 ?
BLM inh: -2.6%; FEN1 inh-1: 0.1%

How did COc1cc(C(=S)N2CCN(c3ccccc3Cl)CC2)cc(O)c1O do in these assays?
RECQ1 helicase: -6.0%; PI5P4K alpha inh: -57.6*; APE1 inh: 8.5%; BLM inh: inconclusive; FEN1 inh-1: inconclusive; WRN helicase inh: inconclusive; FEN1 inh-2: 15.1*
